Measurements published in PubChem BioAssay AID1053173 (Broad Institute, 2014).
Hit rate of the full screen: of about 1,500 compounds, about 390 (26%) were called active. How the calls were made is not given here. Only a sample is shown. Potency and affinity values are given separately.

Biological target: Histone-lysine N-methyltransferase NSD2 (Homo sapiens) (UniProt O96028)
Test: blockers of NSD2 H4 peptide methylation – biochemical, AlphaScreen, cherry-picked samples, dose response (AID 1053173);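 further: 0% = neutral control wells and -100% = positive control wells on each plate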
Conditions: 120 min; series mostly up to 10 µM; activity change, negative = inhibition: at the top concentration

Chain of Histone-lysine N-methyltransferase NSD2 (Homo sapiens) (O96028 whole entry, looked up): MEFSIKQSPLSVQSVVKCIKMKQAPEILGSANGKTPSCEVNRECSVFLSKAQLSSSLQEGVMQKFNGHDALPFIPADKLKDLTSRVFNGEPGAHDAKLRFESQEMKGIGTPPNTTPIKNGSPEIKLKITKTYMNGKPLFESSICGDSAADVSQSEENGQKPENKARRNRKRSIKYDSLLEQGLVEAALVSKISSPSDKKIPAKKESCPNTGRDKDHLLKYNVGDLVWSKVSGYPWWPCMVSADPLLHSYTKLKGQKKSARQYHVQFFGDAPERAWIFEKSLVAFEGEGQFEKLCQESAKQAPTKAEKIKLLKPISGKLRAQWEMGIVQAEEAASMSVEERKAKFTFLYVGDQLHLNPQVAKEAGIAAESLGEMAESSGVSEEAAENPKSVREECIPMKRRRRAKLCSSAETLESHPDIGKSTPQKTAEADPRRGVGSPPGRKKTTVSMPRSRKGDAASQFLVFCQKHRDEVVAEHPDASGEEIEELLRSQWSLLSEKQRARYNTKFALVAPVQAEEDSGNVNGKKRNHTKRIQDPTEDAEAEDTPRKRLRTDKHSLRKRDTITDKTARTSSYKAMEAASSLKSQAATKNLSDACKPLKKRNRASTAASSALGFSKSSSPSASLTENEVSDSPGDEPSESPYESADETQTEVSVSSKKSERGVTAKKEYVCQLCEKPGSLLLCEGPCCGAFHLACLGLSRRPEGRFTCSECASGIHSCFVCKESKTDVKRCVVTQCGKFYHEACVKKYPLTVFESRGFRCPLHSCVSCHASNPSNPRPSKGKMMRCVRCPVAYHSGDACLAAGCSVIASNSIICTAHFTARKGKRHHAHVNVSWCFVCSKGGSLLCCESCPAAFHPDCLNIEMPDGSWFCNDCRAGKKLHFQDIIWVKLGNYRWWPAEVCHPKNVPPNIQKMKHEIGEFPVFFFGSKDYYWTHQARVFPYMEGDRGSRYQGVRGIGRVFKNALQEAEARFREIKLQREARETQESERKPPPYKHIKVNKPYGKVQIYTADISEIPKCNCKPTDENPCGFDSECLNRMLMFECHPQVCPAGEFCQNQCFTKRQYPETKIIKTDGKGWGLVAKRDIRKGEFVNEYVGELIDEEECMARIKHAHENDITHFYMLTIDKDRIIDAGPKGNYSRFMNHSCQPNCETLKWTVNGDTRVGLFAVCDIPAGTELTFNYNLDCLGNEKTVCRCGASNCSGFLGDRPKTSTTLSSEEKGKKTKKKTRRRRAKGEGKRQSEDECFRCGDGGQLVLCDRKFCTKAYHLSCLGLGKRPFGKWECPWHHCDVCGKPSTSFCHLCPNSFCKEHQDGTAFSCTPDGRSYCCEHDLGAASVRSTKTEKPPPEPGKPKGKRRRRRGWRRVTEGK

Activity change, negative = inhibition, inactive:
O=C(O)c1cc(N/N=C/c2ccc3c(c2)OCO3)ccc1Cl -0.549%
O=c1cc(C=NNc2ccccc2)[nH]c(=O)[nH]1 -4.13%
Cc1noc(C)c1S(=O)(=O)N1CCN(S(=O)(=O)c2ccccc2C#N)CC1 4.24%
CCCC(CCC(=O)Nc1cccc([N+](=O)[O-])c1)C(=O)O (centres undefined) -0.707%
COc1cc(C(=O)Oc2cccc(/C=N/NC(=O)c3cccnc3)c2)cc(OC)c1OC -2.82%
CNC(=S)NC(CC(=O)OC)c1ccc2c(c1)OCO2 (centres undefined) 3.44%
CC[n+]1c(/C=C/Nc2ccccc2)oc2ccccc21 0.086%
Cc1cc(Cl)c(OCCN2C(=O)NC(C)(C)C2=O)c(Br)c1 -0.445%
COc1ccc(/C=C/C(=O)OCC(=O)NCC2CCCO2)cc1 (centres undefined) 3.92%
COc1ccccc1CN(Cc1cc2cc3c(cc2[nH]c1=O)OCCO3)Cc1nnnn1Cc1ccco1 -4.86%
CCOC(=O)CN(C(=O)COc1nc(-c2ccccc2)cc(C)c1C#N)c1ccccc1 -0.665%
COc1cc(N)c(C(=O)c2nccc3cc(OC)c(OC)cc23)cc1OC -2.98%
COc1ccc(C(=O)Nc2ccc3[nH]ccc3c2)cc1OC 4.26%
COc1ccc(C(=O)Cc2nnc(C)s2)cc1 -1.01%
C/C(=N/NC(=O)CCc1ccccc1)c1ccco1 -2.07%
Cc1ccccc1NC(=O)CN1CCC(C(=O)c2ccc3c(c2)OCCO3)CC1 -2.43%
COc1ccc(C2=NNC(c3cccs3)=Nc3ccc(OC)cc32)cc1 -11.7%
COc1ccc(-n2nnnc2-c2cnc(N3CCCC3)nc2C(F)(F)F)cc1 1.7%
O=[N+]([O-])c1cc2ncccc2c2ncccc12 -1.34%
Cc1cc(C)n(-c2ncccc2[N+](=O)[O-])n1 -2.95%
COc1ccc(/C=C(\C#N)C(=O)N2COCC2(C)C)cc1 -1.43%
COc1ccc(NC(=O)CN(C)S(=O)(=O)c2ccc(C)cc2)c([N+](=O)[O-])c1 -2.22%
C=CCc1cccc2cc(C(=O)Nc3ccc(NC(C)=O)cc3)c(=O)oc12 0.142%
COC(=O)c1cc(NC(=O)Nc2cc(OC)ccc2OC)cc(C(=O)OC)c1 0.332%
N=C1/C(=C\c2ccc(Br)o2)C(=O)N=C2SC(CC(=O)N3CCCCC3)=NN12 -4.58%
COc1ccc(/C=C2\N=C(C(C)(C)C)OC2=O)c(OC)c1 -1.37%
O=C(c1ccccc1F)N(Cc1cccs1)C1CCS(=O)(=O)C1 (centres undefined) -3.94%
Cc1ccc(C(=O)Nc2ccc(Cl)cc2C(F)(F)F)c(Cl)c1 0.435%
CCC1=[N+]([O-])C(C)(/C(C)=N\O)N(O)C1(C)C (centres undefined) 3.64%
COc1cc(NC(=O)c2[nH]c(C)c(C(C)=O)c2C)cc(OC)c1OC -2.22%
COc1ccc(C2SCCN2S(=O)(=O)c2ccccc2)cc1 (centres undefined) 1.06%
COc1ccc(NC(=O)C2Cc3c(-c4ccc(Cl)cc4)ccnc3O2)cc1 (centres undefined) 4.33%
O=C(O)CC1S/C(=N/N=C/c2ccc(-c3ccccc3[N+](=O)[O-])o2)NC1=O (centres undefined) -2.32%
CCN1C(=O)/C(=C\c2ccc(-c3ccc([N+](=O)[O-])cc3OC)o2)SC1=Nc1cccc(C(=O)O)c1 -11.5%
Nc1ccc2c(c1)OCCOCCOCCOCCOCCO2 0.815%
CCCOc1ccc(C(C)=O)cc1CC(C(N)=O)C(N)=O -1.92%
COc1ccc2c(c1)Cc1sc(NC(=O)c3ccccc3)nc1-2 -2.64%
NC(=O)c1nsc(C(=O)N(c2ccccc2)C(C(=O)NCC2CCCO2)c2ccc3ncccc3c2)c1N (centres undefined) 0.907%
O=C(Nc1ccc(S(=O)(=O)Nc2ncccn2)cc1)C1CC(=O)N(c2ccc(Cl)cc2)C1 (centres undefined) -2.03%
O=C(NCCc1ccccn1)C1CCCN1S(=O)(=O)c1ccc(Cl)cc1 (centres undefined) 2.82%
CCOC(=O)C1CCCN(C(=O)c2ccc(S(=O)(=O)Nc3ccccc3OC)cc2)C1 (centres undefined) 4.12%
Cn1c(SCC(=O)Nc2ccc3c(c2)OCCO3)nnc1-c1ccncc1 -2.11%
CCOC(=O)c1cccc(P(C)(C)=O)c1 -1.87%
COc1ccccc1NC(=O)c1ccc(NC(=O)C2COc3ccccc3O2)cc1 (centres undefined) -1.04%
C=CC[n+]1c(-c2ccc(Cl)cc2Cl)csc1Nc1c(C)n(C)n(-c2ccccc2)c1=O -13.5%
S=C(Nc1cccnc1)Nc1cccc2cnccc12 -0.94%
CCN(C(=S)Nc1cccnc1)c1cccc2ccccc12 -3.41%
O=c1c2ccccc2nnn1CSc1nc2ccccc2c(=O)n1CCCO 1.38%
O=C(NC(=S)Nc1ccccc1N1CCCC1)c1ccco1 -10.3%
Cc1cc2c(OCC(O)CNC3CCCCC3)cccc2[nH]1 (centres undefined) -6.61%
CC1=CS(=O)(=O)CC1Sc1ncn[nH]1 (centres undefined) -1.01%
COc1cccc(CNc2cccc3cccnc23)c1O -0.684%
Oc1ccc(CNc2ccccc2O)cc1 -2.41%
Cc1ccccc1N(C(=O)c1snc(C(N)=O)c1N)C(C)C(=O)NC1CCCCC1 (centres undefined) 0.295%
CC(=O)Nc1ccc(NCc2ccc(C)s2)cc1 1.27%
CCOc1c(O)ccc(/C=C2\SC(=S)NC2=O)c1[N+](=O)[O-] -7.61%
Cc1ccc(Cl)c(OCC(=O)Nc2cc(S(=O)(=O)N3CCOCC3)ccc2N2CCCC2)c1 1.64%
COc1ccc(CN(C(=O)CN2C(=O)NC3(CCC(C)CC3)C2=O)C(C)Cc2cccs2)cc1 (centres undefined) -1.57%
c1ccc(-c2nc(N3CCOCC3)c3ccccc3n2)nc1 -3.18%
CCc1nnc(NC(=O)COc2ccc3c(c2)OCO3)s1 -3.47%
CN1CCCCc2c1nc1ccccc1c2N (tested in a mixture with another compound) -14%
COc1cc(/C=C/C(=O)OCC(=O)NNC(=O)c2cc(Cl)ccc2OC)ccc1O 3.64%
Cc1cc(OCC(=O)Nc2ccccc2N2CCCCC2)ccc1C(C)C 2.21%
FC(F)(F)c1ccc(N/N=C/c2cccnc2)nc1 -1.15%
COc1ccccc1/C=N/Nc1cc(C)nc(N2CCOCC2)n1 11.2%
N#Cc1cc(-c2ccccc2)cnc1Sc1ccc(Cl)cc1 6.46%
CN1CC2(Cc3c1ccc1ccccc31)C(=O)OC(C)(C)OC2=O -0.443%
CC1=NOC(=O)/C1=C\c1ccc(-c2ccc(Cl)c(C(=O)O)c2)o1 -10.8%
Cc1cc(=O)cc(C)n1-c1ccc(O)cc1 -3%
CSc1ncccc1C(=O)OCC(=O)N1CC2(C)CC1CC(C)(C)C2 (centres undefined) -1.03%
Cn1c(=O)cc(SCC(=O)N2CCOCC2)c2ccc(Cl)cc21 -0.94%
O=S(=O)(Nc1nc(-c2ccco2)c(-c2ccco2)s1)c1ccc(F)cc1F -6.56%
O=C(COC(=O)c1cc(S(=O)(=O)N2CCOCC2)ccc1F)c1ccc[nH]1 -2.3%
CCN(CC)C(=O)c1cc([N+](=O)[O-])cc2c1-c1ccc([N+](=O)[O-])cc1C2=C(C#N)C#N -6.91%
CC(=O)c1cc(-c2ccccc2)n(CC(=O)NC2CCCCC2)c1C -3.33%
COc1ccc(-c2c3c(nc4sc(C(=O)Nc5cc(C)on5)c(N)c24)CCC3)cc1 12.8%
N=C1SCC(=O)N1c1ncc(Cc2cccc(Cl)c2)s1 4.23%
Cc1cccc(OCCC(=O)Nc2ccccc2C(N)=O)c1 -0.179%
CCOC(=O)c1c(C)[nH]c(C)c1C(=O)COC(=O)[C@@H]1CCCN1S(=O)(=O)c1ccc(Cl)cc1 -6.9%
COC(=O)c1c(SCC(=O)Nc2ccc(C)c(C)c2)nc(=O)[nH]c1C -3.37%
CCn1cnc2c1c(=O)n(CC(=O)O)c(=O)n2Cc1ccccc1 -4.49%
Cc1cc(=O)n(Cc2ccccc2)c(O)c1C#N -1.83%
CCOC(=O)c1cc(-c2ccc(F)cc2)nc2c1c(=O)[nH]c(=O)n2Cc1ccccc1 6.15%
Cc1c(C)n(Cc2ccccc2)c2ccc(C(=O)OCCCN(C)C)cc12 -4.55%
COc1ccc(S(=O)(=O)N(C)CC(=O)NCCN2CCOCC2)cc1Cl -0.151%
c1ccc(CCN2CN=C(Nc3nc4ccccc4s3)NC2)cc1 -2.52%
O=C1CC2(CCCCC2)CC(=O)N1CCc1ccccc1 -2.82%
Nc1ccc(N=Nc2ccccc2O)c(N)c1 -12.8%
O=C(OCc1ccc(Cl)c(Cl)c1)c1cccnc1Cl -0.016%
CCN1CCN(CCCNC(=O)c2ccc3c(c2)NC(=O)/C(=C\c2cccc(C)c2)S3)CC1 -3.33%
O=C(CN1CCOCC1)Nc1ccc(Oc2ccccc2)cc1 -1.22%
O=C(O)C=C1C2CC3CC(C2)CC1C3 -2.4%
COC(=O)CC1=NN(c2ccc(OC)cc2)C(=O)/C1=C\c1ccc(Cl)cc1 -0.285%
Nc1nonc1C(=O)N/N=C/c1cc2c(cc1[N+](=O)[O-])OCO2 -2.99%
CC(C)(C)C(=O)NC1CC2CCCC(C1)N2C(=O)Nc1ccc(Cl)cc1 (centres undefined) 4.82%
COc1ccc2c(C#N)c3ccccn3c2c1 -2.94%
COc1ccc(-c2cn[nH]c2N)cc1 4.01%
CN(C)CCCN1C(=O)c2cccc3c([N+](=O)[O-])ccc(c23)C1=O -14.9%
O=C1CC(=O)Nc2cc(S(=O)(=O)Nc3ccc(Cl)c(C(F)(F)F)c3)ccc2N1 0.666%
COc1ccc(NS(=O)(=O)c2cccc(C(=O)N3CCCCCC3)c2)cc1 -3.61%
CC(=O)NC1=NN(C(C)=O)C(C)(c2cccc([N+](=O)[O-])c2)S1 (centres undefined) -1.79%
CCOC(=O)C1(C)CCCN1C(=O)c1cccc(F)c1 (centres undefined) 1.47%
CC1(CC(=O)N/N=C/c2cc([N+](=O)[O-])c(O)cc2O)OCCO1 -0.127%
Cc1cc(NC(=O)COC(=O)c2cccc(S(=O)(=O)N3CCOCC3)c2)no1 2.01%
O=C(CNc1ccc(F)cc1)N/N=C/c1c(O)ccc2ccccc12 3%
C/C(=N\NC(=O)CSc1nc2ccccc2o1)c1ccc(O)cc1 2.05%
O=C(CSc1nc(-c2ccccc2)c(-c2ccccc2)o1)Nc1nnc(-c2ccccc2)s1 -2.84%
C=CCn1c(-c2ccc(OC)cc2)nc2nc3ccccc3nc21 -2.2%
O=c1[nH]c(CN2CCOCC2)nc2cc(Cl)ccc12 0.642%
